Screens as filed in PubChem BioAssay.
NS1 inh – qHTS Assay for Inhibitors of Influenza NS1 Protein Function; Potency, µM (titrated, usually from 46.1 µM); hit rate 0.4% among 270,000; calls by dose curve; also: actives are rising curves; nearly all actives have a fitted effect of over 50% in size
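Read-out: OD600 growth recovery of NS1-expressing budding yeast. Cells grown overnight at 30C in -URA glucose medium, washed, resuspended and diluted 1:100 in 2% galactose assay medium, pH 6.0. Same strain lacking NS1 served as positive control.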
FBPA Giardia inh – qHTS Assay for Inhibitors of Fructose-1,6-bisphosphate Aldolase from Giardia Lamblia; A8B2U2; purified Giardia FBPA; Potency, µM (doses to about 59.6 µM), most hits filed as inhibitors; hit rate 0.71% among 290,000; AID 2451, 2010; also: nearly all actives have a fitted effect of over 55% in size
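Giardia FBPA (40 nM reagent) was preincubated 10 min at RT with compound (up to 57.5 uM final), then substrate plus GAPDH/TPI/NAD/arsenate coupling system with diaphorase/resazurin was added; resorufin fluorescence (525/598 nm) was read after 20 min.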
LmPK inh – qHTS Assay for Inhibitors of Leishmania Mexicana Pyruvate Kinase (LmPK); purified LmPK, Kinase-Glo ATP luminescence, 1 h; AID 1721, 2009; Q27686; Potency, µM (doses to about 57.5 µM), actives largely listed as inhibitors; hit rate 0.37% among 290,000
Target sequence (Q27686 whole entry, looked up): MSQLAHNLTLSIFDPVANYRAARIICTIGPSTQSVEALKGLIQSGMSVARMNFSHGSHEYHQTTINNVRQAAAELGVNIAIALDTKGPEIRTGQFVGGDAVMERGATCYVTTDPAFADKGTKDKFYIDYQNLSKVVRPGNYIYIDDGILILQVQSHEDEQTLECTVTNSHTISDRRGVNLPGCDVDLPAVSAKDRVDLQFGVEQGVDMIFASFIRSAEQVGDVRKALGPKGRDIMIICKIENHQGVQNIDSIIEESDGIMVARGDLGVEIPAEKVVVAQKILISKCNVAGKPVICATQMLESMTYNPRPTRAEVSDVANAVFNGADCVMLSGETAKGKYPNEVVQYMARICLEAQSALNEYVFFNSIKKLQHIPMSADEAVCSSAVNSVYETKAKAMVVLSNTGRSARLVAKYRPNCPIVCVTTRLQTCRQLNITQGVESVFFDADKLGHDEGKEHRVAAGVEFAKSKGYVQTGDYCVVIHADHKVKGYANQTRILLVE
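In 50 mM imidazole pH 7.2 with 7 mM MgCl2, LmPK (0.1 nM) turned over PEP (0.5 mM) and ADP (0.1 mM) for 1 h at room temperature. Luciferase read-out of ATP.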
AMA1 RON2 block – qHTS for Inhibitors of AMA1-RON; Towards Development of Antimalarial Drug Lead: Primary Screen | Potency, µM (top dose mostly 58.2 µM), hits mostly inhibitors | AlphaScreen AMA1-biotinylated RON2 peptide binding | hit rate 0.2% among 360,000; also: nearly all actives have a fitted effect of over 45% in size
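AMA1 (3D7) with his tag at 25 nM final met compounds first, then biotinylated RON2 peptide at 25 nM; detection used donor plus acceptor beads, 10 µg/mL apiece, read by AlphaScreen after 30 min at room temperature.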
Tb PYK inh – qHTS of Trypanosoma Brucei Inhibitors. pyruvate kinase (Trypanosoma brucei), Q57TT1. TbPYK enzyme, Kinase-Glo Plus ATP luminescence, 45 min. Potency, µM (highest dose often 76.8 µM), hits mostly inhibitors. hit rate 0.12% among 410,000. AID 624173, 2012; also: nearly all actives have a fitted effect of over 50% in size
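Readout: single end-point luminescence (Kinase-Glo Plus, 10 min). Reaction conditions were TbPYK/substrate plus 130 uM ADP, 45 min at RT, pH 7.2 TEA buffer. No-enzyme wells served as controls, and data were normalized before concentration-response fitting.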
NS1 inh valid – Assay for Inhibitors of Influenza NS1 Protein Function: Hit Validation; shares compounds with NS1 inh; influenza NS1 function cell assay, 15-point titration; activity change, negative = inhibition, % at 32.9 µM; 1,400 tested, under 10 active; AID 492980, 2010; calls by dose curve
Numbers stand for hits; 0 = inactive; ? = inconclusive; - = not tested or not shown; [ ] = another dose, or the depositor's remark. Rows were chosen to be rich in hits. Some 1.2% of all compounds tested hit in one or more screens of this group. Unless noted, calls follow the shape of the dose curve; as a rule, active = well fitted curve in the direction sought with a large enough effect; inconclusive = small, poorly fitted or top-dose-only effect, or another doubt; inactive = no such curve, though single readings can be large; an effect the other way counts as inactive or inconclusive.

SMILES	NS1 inh	FBPA Giardia inh	LmPK inh	AMA1 RON2 block	Tb PYK inh	NS1 inh valid
Cc1ccc(-c2cc(N)n(Cc3ccc(Cl)cc3)n2)cc1	5µM	0	0	0	0	0
CC1CCCC(C)N1/N=C/c1ccc([N+](=O)[O-])cc1 (stereo unspecified)	0	0	0	?	0	-
CCOC(=O)N1CCN(CC(O)COc2ccccc2C(C)C)CC1 (stereo unspecified)	0	0	0	0	0	-
COc1ccc2cc(/C=N/NC(=O)c3ccc(CN(c4cccc(Cl)c4Cl)S(C)(=O)=O)cc3)c(Cl)nc2c1	13µM	0	0	0	0	?
COc1ccc(-c2cc(C(=O)Nc3cc(C)n(Cc4ccc(Cl)cc4)n3)no2)cc1OC	5.01µM	0	0	0	0	0
CC(C)Nc1ccc(C(CC(N)=O)NC(=O)c2ccc(Br)cc2)cc1[N+](=O)[O-] (stereo unspecified)	0	0	0	0	0	-
COC(=O)[C@@]1(Cc2ccc(F)cc2)[C@H]2c3cc(C(=O)N(C)C)n(Cc4cccc5ccccc45)c3C[C@H]2CN1C(=O)c1ccccc1	-	0	-	-	-	-
C[C@H](O)CO[C@H]1[C@H]2O[C@H]3[C@H](O)[C@@H](O)[C@@H](O[C@H]4[C@H](O)[C@@H](O)[C@@H](O[C@H]5[C@H](O)[C@@H](O)[C@@H](O[C@H]6[C@H](O)[C@@H](OC[C@H](C)O)[C@@H](O[C@H]7[C@H](O)[C@@H](OC[C@H](C)O)[C@@H](O[C@H]8[C@H](O)[C@@H](O)[C@@H](O[C@@H]([C@@H]1O)[C@@H](CO)O2)O[C@@H]8CO)O[C@@H]7CO)O[C@@H]6CO)O[C@@H]5CO)O[C@@H]4CO)O[C@@H]3CO	-	0	-	-	-	-
O=C(NN=C1CCCCCC1)c1cn(-c2ccccc2)nc1-c1ccccc1	14.1µM	0	0	0	0	0
Nc1nc(Cl)nc2c1ncn2[C@@H]1O[C@H](CO)[C@H](O)[C@H]1O	0	0	-	-	-	-
O=C1N=C(N2CCc3ccccc3C2)S/C1=C\c1cccc(O)c1	?	0	0	0	0	?
CCCCCCc1nc2ccccc2c(=O)n1NC(=O)c1c(O)c2c(n(CC(C)C)c1=O)CCCC2	0.4µM	0	0	0	0	0
Cc1nn(CC(=O)Nc2ccc3c(c2)nc2n3CCOC2)c(=O)c2ccccc12	0	0	0	0	0	-
COc1ccc(-c2cc(C(F)(F)F)nc(S(=O)(=O)CCCC(=O)Nc3ccccc3C(F)(F)F)n2)cc1OC	-	-	-	-	0	-
CCN1CCCC1CN(Cc1cc2cc(C)ccc2[nH]c1=O)C(=O)Nc1ccccc1OC (stereo unspecified)	11µM	0	0	0	0	0
CC(C)c1nccn1Cc1ccc(Cl)cc1Cl	0	-	-	-	-	-
CN(CCOc1ccccc1)CC(=O)Nc1cccc(Br)c1	0	?	0	0	0	-
CCOC(=O)c1c(C)[nH]c(CCC(=O)NCc2cc(Br)ccc2OC)c1C	-	-	-	-	0	-
O=C(N/N=C/c1cc2ccccc2[nH]1)c1ccccc1Cl	?	0	0	0	0	0
O=C(CN1C(=O)CSc2ccccc21)N1CCc2ccccc21	?	0	0	0	0	0
O=S(=O)(Oc1ccc(Cl)cc1)c1ccccc1	-	0	-	-	-	-
O=C(NCCc1csc(-c2ccc(Cl)cc2)n1)c1cccs1	-	-	-	-	0	-
CC(C)C[C@H]1C(=O)N2CCCC2[C@]2(O)O[C@](NC(=O)[C@@H]3C=C4c5cccc6[nH]c(Br)c(c56)C[C@H]4N(C)C3)(C(C)C)C(=O)N12 (stereo partly specified)	5.6µM	0	-	-	0	?
Cc1ccc(S(=O)(=O)N(Cc2ccccc2)c2ccccc2C(=O)NCc2ccco2)cc1	0	0	0	0	0	-
CCCCOc1cccc(C(=O)Nc2ccc(S(=O)(=O)Nc3nnc(CC)s3)cc2)c1	8.9µM	0	0	0	0	0
SMILES	NS1 inh	FBPA Giardia inh	LmPK inh	AMA1 RON2 block	Tb PYK inh	NS1 inh valid
COc1ccc(C2=NN(c3ccc(C=O)cc3)C(c3ccccc3)C2)cc1 (stereo unspecified)	?	0	0	0	0	-
CCOc1ccc(-n2c(Cc3cc(=O)[nH]c(=O)[nH]3)nnc2SC(C)C)cc1	?	0	0	0	0	-
C[C@H]1Cc2c(COc3ccccc3)nc3c(c2CO1)CN(S(=O)(=O)c1ccc(C#N)cc1)CC3	-	0[12.9 µM]	0[11.5 µM]	-	-	-
COc1ccc(CSc2nc(O)cc(=O)n2CC(C)C)cc1F	3.5µM	0	0	0	0	?
CC(C)(C)NC(=O)C(c1ccsc1)N(CCc1ccccc1)C(=O)Cn1nnc2ccccc21 (stereo unspecified)	?	0	0	0	0	0
Cn1c(=O)cc(OCC(=O)NCCCN2CCN(Cc3ccccc3)CC2)c2ccccc21	11µM	0	0	0	0	0
O=C(c1ccc(S(=O)(=O)N2CCCC2)cc1)N1CCN(c2ccccc2)CC1	4.5µM	-	0	0	0	0
CN(C)S(=O)(=O)c1ccc(N2CCCC2)c(C(=O)Nc2nc3c(ccc4ccccc43)s2)c1	14µM	0	0	0	0	0
COc1cccc(-c2nnc3n2N=C(c2ccc(OC)cc2OC)CS3)c1	-	0	-	-	-	-
Cc1nn(-c2ccccc2)c2[nH]c(=O)c(CNCc3ccc4c(c3)OCO4)cc12	7.9µM	0	0	0	0	0
FC(F)(F)c1cccc(NC(=S)N2CCN(c3cccc(C(F)(F)F)c3)CC2)c1	?	0	0	0	0	0
O=C(C1=NN[C@@H]2C(=O)N(c3ccccc3C(F)(F)F)C(=O)[C@H]12)c1cnccn1	0	0	0	0	0	-
Cc1ccc2c(=O)c3cccc(CC(=O)O)c3oc2c1C	-	0	-	-	-	-
CCC(C)[C@H](NC(=O)NCc1cccc(OC)c1)C(=O)OC (stereo partly specified)	2.24µM	0	0	0	0	0
COc1ccc(NC(=O)C2CCN(S(=O)(=O)c3c(C)noc3/C=C/c3ccco3)CC2)cc1	-	-	-	-	0	-
